Bioassay records: PubChem BioAssay, The Scripps Research Institute Molecular Screening Center
PPARg SRC-2 ag = agonists of PPARg-SRC-2 recruitment, primary screen, biochemical, HTS. activation, % at 8 µM. 200,000 tested, 0.34% active. AID 1032, 2008. PPARgamma LBD-SRC-2 recruitment; in the data active = activation above about 22%;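 note: 0% = vehicle and 100% = reference agonist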
Target sequence (P37231 whole entry, looked up, the tested form may be a part): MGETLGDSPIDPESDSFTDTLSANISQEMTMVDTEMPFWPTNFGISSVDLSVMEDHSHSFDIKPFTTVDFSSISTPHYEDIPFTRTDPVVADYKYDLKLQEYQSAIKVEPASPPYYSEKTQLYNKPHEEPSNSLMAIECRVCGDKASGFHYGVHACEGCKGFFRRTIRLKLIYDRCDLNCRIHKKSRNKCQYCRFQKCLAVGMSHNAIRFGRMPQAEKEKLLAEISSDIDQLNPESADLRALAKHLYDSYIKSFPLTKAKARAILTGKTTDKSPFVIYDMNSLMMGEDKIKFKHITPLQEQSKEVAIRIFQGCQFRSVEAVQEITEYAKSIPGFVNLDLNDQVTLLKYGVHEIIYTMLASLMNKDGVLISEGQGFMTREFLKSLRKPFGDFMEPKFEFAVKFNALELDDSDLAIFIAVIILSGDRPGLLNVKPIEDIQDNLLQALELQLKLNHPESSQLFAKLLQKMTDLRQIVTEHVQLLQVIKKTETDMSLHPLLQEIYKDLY
PPARg SRC3 recr = PPARgamma agonists recruiting SRC-3 coactivator, primary screen, biochemical; 200,000 tested, 0.26% active; biochemical PPARgamma/SRC-3 coactivator recruitment assay; activation, % at 8 µM; Peroxisome proliferator-activated receptor gamma (Homo sapiens), P37231; AID 731, 2007; in the data active = activation above about 23%;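 note: 0% = DMSO and 100% = reference agonist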
SRC1 TRFRET art = TR-FRET detection interference compounds, primary screen, artefact control for PPARgamma SRC-1 recruitment agonists, biochemical, TR-FRET emission ratio; TR-FRET detection artefact counter-screen; active compounds read high; TR-FRET ratio at 8 µM; 99,000 tested, 0.34% active; in the data active = TR-FRET ratio above about 2300
TR-FRET SRC-2 ct = TR-FRET signal artefacts, primary screen, artefact control for PPARgamma SRC-2 agonist project, biochemical. TR-FRET artefact counter-screen; active compounds read high. TR-FRET ratio at 8 µM. 200,000 tested, 0.4% active
PPARg SRC-1 ag = PPARgamma agonists recruiting SRC-1 coactivator, primary screen, biochemical. activation, % at 8 µM. 200,000 tested, 0.41% active. Peroxisome proliferator-activated receptor gamma (Homo sapiens), P37231. PPARgamma-SRC-1 coactivator recruitment biochemical assay. AID 631, 2007; in the data active = activation above about 19%;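 note: 0% = DMSO and 100% = reference agonist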
SRC3 TRFRET art = TR-FRET detection interference compounds, artefact control for PPARgamma SRC-3 recruitment agonists, biochemical, TR-FRET ratio | AID 1048, 2008 | 99,000 tested, 0.39% active | TR-FRET artefact counter-screen, PPARgamma/SRC-3 format; active compounds read high | TR-FRET ratio at 8 µM
* = called active by the depositor; . = no result given. The list is not random: actives were taken first. Their share in the collection is about 0.84%. Cut-off read from the data, not from the text of the source, unless noted: active = TR-FRET ratio above about 2000; inactive = the rest.

SMILES | PPARg SRC-2 ag | PPARg SRC3 recr | SRC1 TRFRET art | TR-FRET SRC-2 ct | PPARg SRC-1 ag | SRC3 TRFRET art
O=C(Cc1ccccc1)NCc1ccc2c(c1)OCO2 | -1.4 | -6.5 | . | 1270 | -0.4 | .
CCOC(=O)CCNC(=O)Nc1ccc2nc(C)n(Cc3cccc(Cl)c3)c(=O)c2c1 | 9.0 | 17.4 | . | 1989* | 17.5 | .
NC(=O)c1cccc2c(=O)oc3ccccc3c12 | 8.6 | 8.0 | . | 1531 | 10.8 | .
CN(C)S(=O)(=O)c1ccc(N2CCCC2)c(C(=O)Nc2nc3c(ccc4ccccc43)s2)c1 | 10.1 | 6.6 | 2112 | 2069* | 1.5 | 2179*
O=S(=O)(c1ccccc1)c1nc(-c2ccco2)oc1N1CCOCC1 | 5.1 | 2.9 | . | 1561 | 26.1* | .
CCn1c2c(c3cc(OCC(C)C)ccc31)CCCC2=O | 3.6 | 2.7 | . | 1436 | -3.5 | .
Cc1nnc2sc(-c3ccc(NC(=O)c4ccc(-c5ccc(Cl)cc5Cl)o4)cc3)nn12 | -8.6 | -1.1 | . | 1494 | 18.7* | .
O=C1OCC=C1NNC(=O)c1cccnc1 | 11.3 | 0.8 | 1889 | 1648 | 6.3 | 1565
COc1cc2nc(CN3C(=O)c4ccccc4C3=O)oc(=O)c2cc1OC | 4.8 | -3.0 | . | 1552 | 6.8 | .
O=C(Nc1nc2c(ccc3ccccc32)s1)c1cc([N+](=O)[O-])ccc1N1CCOCC1 | -7.5 | -0.9 | 2030 | 1851 | 3.5 | 1643
COc1cc2cc(C(c3nnnn3C(C)(C)C)N3CCC(C)CC3)c(=O)[nH]c2cc1OC (stereo not drawn) | 1.5 | 5.1 | . | 1703 | 0.8 | .
COC(=O)CC1=NN(c2nc3ccccc3s2)C(=O)/C1=C/N(C)C | 6.5 | 7.3 | 2042 | 1552 | 4.1 | 1677
COc1cccc(-c2noc(-c3ccc(Br)o3)n2)c1 | 11.6 | 2.9 | 1740 | 1662 | 7.7 | 1629
COc1ccc(CCNC(=O)Cn2cnc3scc(-c4ccccc4)c3c2=O)cc1OC | -3.9 | 2.2 | 1428 | 1500 | -0.4 | 1422
CCOC(=O)N1CCN(CC(=O)N2c3ccccc3CC2C)CC1 (stereo not drawn) | 5.2 | 11.9 | . | 1533 | 3.2 | .
COc1ccc(-c2nc(S(=O)(=O)c3ccccc3)c(N3CCOCC3)o2)cc1 | 6.0 | 0.4 | 1614 | 1502 | 3.8 | 1343
O=C(CNc1cc(S(=O)(=O)N2CCOCC2)ccc1N1CCCC1)N1CCc2ccccc21 | 3.5 | -0.2 | 1619 | 1661 | -5.2 | 1434
CCC(/C=N/NC(=O)CCCCC(=O)N/N=C/C(CC)CC)CC | -4.7 | -1.6 | 1748 | 1720 | 1.1 | 1729
CCOC(=O)c1nn(-c2ccc(Cl)cc2)c2nc(-c3ccc(C)cc3)c(C#N)c(=O)n12 | -0.4 | 51.9* | . | 1733 | 7.5 | .
C=COC(=O)CSc1nc(-c2cccs2)ccc1C#N | 19.3 | 8.6 | . | 2052* | 16.9 | .
CC(C)c1ccccc1-n1c(SCC(=O)N2CCc3ccccc3C2)nc2ccccc2c1=O | 10.1 | 2.1 | 1834 | 1633 | 3.0 | 1635
COc1ccc(-n2c(=O)cc(N3CC(C)OC(C)C3)[nH]c2=O)cc1 (stereo not drawn) | 7.7 | 7.3 | . | 1434 | 6.4 | .
Cc1nn(CCc2nc(-c3ccco3)cs2)c2[nH]c(=O)cc(C(F)(F)F)c12 | 8.5 | -1.2 | 1614 | 1605 | 9.0 | 2055*
Cc1ccc(NC(=O)CSc2ncnc3ccccc23)cc1S(=O)(=O)N1CCCCCC1 | 5.9 | 9.2 | 1799 | 1930 | 7.8 | 2506*
CC1CN(CC(=O)Nc2cc(S(=O)(=O)N3CCCC3)ccc2Cl)CC(C)O1 (stereo not drawn) | 6.4 | 2.9 | 2155 | 2051* | 5.3 | 1789
SMILES | PPARg SRC-2 ag | PPARg SRC3 recr | SRC1 TRFRET art | TR-FRET SRC-2 ct | PPARg SRC-1 ag | SRC3 TRFRET art
CC(C)Cn1c(N)c(C(=O)COC(=O)c2ccc([N+](=O)[O-])o2)c(=O)n(C)c1=O | 12.2 | 5.0 | 1937 | 1982* | 3.4 | 1448
CC1(C)Cc2c(C#N)c(SCC(=O)c3ccccc3)nc(N3CCOCC3)c2CS1 | 6.8 | 2.2 | . | 2038* | 8.2 | .
Cc1cc(NC(=O)CSc2nc3cc(Cl)ccc3s2)no1 | 3.0 | 18.6 | . | 1623 | -0.3 | .
COc1ccc(/C=C\C(=O)NCc2ccc3c(c2)cc(C)n3C)cc1OC | 0.0 | 5.3 | 1954 | 1597 | 12.0 | 2112*
NS(=O)(=O)c1ccc(N/C=C\C(=O)c2ccc(F)cc2)cc1 | -8.7 | -1.9 | 1676 | 1546 | -2.5 | 1596
CSc1ccc(C(=O)C2CCCN(C(=O)c3cc4cc(F)ccc4[nH]3)C2)cc1 (stereo not drawn) | 8.8 | 2.2 | 2545* | 2021* | 9.3 | 2454*
CCOc1cc(CNc2ccc(N3CCN(C(C)=O)CC3)cc2)cc(Br)c1OC | 22.1* | 9.8 | 2072 | 1693 | 9.0 | 1823
CCc1nnc(NC(=O)CSc2nc3ccc(OC)cc3[nH]2)s1 | 2.8 | 1.8 | 1555 | 1569 | -7.2 | 1610
COc1ccc(Nc2nc(-c3ccccc3)c(C(=O)Nc3cccnc3)s2)cc1 | 16.4 | 18.8 | 2466* | 1853 | 16.7 | 2178*
COc1ccccc1/C=N/NC(=O)c1ccc(Br)cc1 | 12.3 | 4.1 | 2364* | 1692 | 4.8 | 1846
COc1ccc(C2CC(c3ccccc3)=NN2C(=O)COC(=O)c2cc(S(=O)(=O)N3CCOCC3)ccc2F)cc1 (stereo not drawn) | 5.4 | 3.6 | 2247 | 2124* | 15.7 | 2106*
CCOC(=O)CSc1nnc(-c2cccs2)n1-c1ccccc1 | 6.4 | 5.8 | . | 1676 | 6.5 | .
CC(C)(C)c1ccc(OCc2ccc(C(=O)N3CCOCC3)o2)cc1 | 25.2* | 2.6 | 1474 | 2010* | -1.8 | 1710
O=C(NCc1cccc(F)c1)c1ccc(N2C(=O)Cn3c(cc4sccc43)C2=O)cc1 | -3.6 | 0.2 | 2114 | 1654 | -2.4 | 2155*
CSc1nc(SCC(=O)NC(c2ccccc2)c2ccccc2)c2c3c(sc2n1)CN(C)CC3 | 8.1 | 4.4 | . | 2069* | 8.1 | .
COc1ccccc1C(=O)NC(=S)/C=C1/N(C)c2ccccc2C1(C)C | 17.1 | 10.7 | 2384* | 1664 | 13.1 | 1894
COCCNC(=S)NNC(=O)c1ccc(-n2cnnn2)cc1 | 10.3 | 3.2 | 1719 | 1729 | -3.0 | 1476
CCN(CC)C(=O)Cn1c(=O)n(-c2ccccc2)c(=O)c2c3c(sc21)CCC3 | 22.1* | 4.6 | . | 2144* | -2.4 | .
CC1=C(C(=O)OC(C)C)C(c2cn(-c3ccccc3)nc2-c2cccs2)NC(=O)N1 (stereo not drawn) | 3.4 | 0.0 | 1825 | 1459 | 7.3 | 1776
c1ccc(-n2ncc3c2ncn2nc(-c4ccco4)nc32)cc1 | 46.6* | 14.7 | . | 2763* | 12.5 | .
